Screens as filed in PubChem.
IL1B secr inh: inflammasome signaling inhibition, IL-1 beta readout | actives 4.7% (n = 360,000) | THP-1 LPS/ATP IL-1B secretion, AlphaLISA, 16 h; stronger effect = lower value | activity change, % at 57.5 µM | AID 743279; in the data active means activity change below about -50%; inconclusive means mostly about -30% to -49%
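THP-1 cells pretreated 1 hr with compounds (up to 57.5 uM final), then stimulated with LPS (250 ng/mL final) plus ATP (1.25 mM final); secreted IL-1B measured by AlphaLISA after 16 hr, decreased signal indicating inhibition.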
TDP1 cell CPT: DT40-hTDP1 cell growth loss with CPT; chicken DT40 Tdp1-/-;hTDP1 cells + 20 nM CPT, ATP luminescence, 48 h; Potency, µM (doses to about 46.2 µM), for inactives: top-dose activity change, negative = growth inhibition, most hits filed as inhibitors; actives 12% (n = 420,000); AID 686979; further: potency means the concentration at half of the fitted maximal effect; nearly all actives have a fitted effect of over 55% in size
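Chicken DT40 Tdp1-/- cells complemented with human TDP1, 400 cells/well, exposed to compounds plus 20 nM camptothecin for at least 48 h at 37 C; viability read as ATP content by CellTiter-Glo luminescence.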
12-LOX inh: inhibitors of human 12S-lipoxygenase ALOX12 | purified 12hLO, xylenol orange hydroperoxide absorbance | Potency, µM (series often up to 108 µM), for the others: at the highest dose activity change, negative = inhibition, hits mostly inhibitors | actives 1.1% (n = 580,000) | AID 1671190; further: potency means the concentration at half of the fitted maximal effect
Target sequence (P18054 whole entry, looked up): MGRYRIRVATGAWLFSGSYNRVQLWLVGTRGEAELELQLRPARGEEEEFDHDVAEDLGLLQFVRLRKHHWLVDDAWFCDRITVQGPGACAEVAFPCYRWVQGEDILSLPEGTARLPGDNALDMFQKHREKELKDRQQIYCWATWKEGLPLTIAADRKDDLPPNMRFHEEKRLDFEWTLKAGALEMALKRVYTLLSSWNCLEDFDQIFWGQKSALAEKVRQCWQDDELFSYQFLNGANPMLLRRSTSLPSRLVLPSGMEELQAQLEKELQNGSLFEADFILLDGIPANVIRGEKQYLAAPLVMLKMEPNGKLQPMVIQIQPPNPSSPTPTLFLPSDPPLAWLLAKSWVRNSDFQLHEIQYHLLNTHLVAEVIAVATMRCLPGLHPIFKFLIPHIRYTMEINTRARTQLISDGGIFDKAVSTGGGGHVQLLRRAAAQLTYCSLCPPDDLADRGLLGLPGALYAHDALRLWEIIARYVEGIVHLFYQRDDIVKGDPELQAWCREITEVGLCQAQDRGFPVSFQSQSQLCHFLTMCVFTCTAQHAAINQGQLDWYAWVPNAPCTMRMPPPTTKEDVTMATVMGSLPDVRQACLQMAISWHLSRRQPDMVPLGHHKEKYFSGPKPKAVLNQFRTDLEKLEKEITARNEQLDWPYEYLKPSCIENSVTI
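Hydroperoxide product was detected by ferrous iron/xylenol orange as the 573 to 405 nm absorbance ratio. Arachidonic acid at 40 uM (final) was turned over for 30 min at room temperature by 150 nM human 12hLO, pH 7.0 Hepes buffer, after 15 min compound preincubation.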
HT1080-NT tox: kills 2HG-producing HT-1080-NT fibrosarcoma cells. HT-1080-NT fibrosarcoma viability, CellTiter-Glo ATP luminescence, 48 h. Potency, µM (highest dose often 46.1 µM), without a hit: at the top dose activity, negative = less viability, usual class: cytotoxic. actives 1.6% (n = 360,000);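 further: NT is the 2HG producing partner of a matched IDH1 knockdown line; potency means the concentration at half of the fitted maximal effect; 0% = DMSO-treated cells and -100% = media-only wells without cells; nearly all actives have a fitted effect of over 55% in size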
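A 48-hour cytotoxicity screen used HT-1080-NT cells plated 2 hours before compound delivery. ATP-based CellTiter-Glo luminescence measured viability, normalized to DMSO and no-cell controls.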
HT1080 IDH1KD tx: HT-1080 IDH1 knockdown cell toxicity (counter line); HT-1080 IDH1 knockdown viability, ATP luminescence, 48 h; Potency, µM (highest dose often 46.1 µM), inactives show at the top dose activity, negative = toxicity, usual class: cytotoxic; actives 2% (n = 360,000);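 further: potency means the concentration at half of the fitted maximal effect; 0% = DMSO wells and -100% = cell-free medium wells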
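Luminescent ATP read-out (CellTiter-Glo, 10 min at room temperature) after 48 h compound exposure at 37 °C gave viability of IDH1-knockdown HT-1080 cells. Activity was normalised to DMSO and cell-free wells, then fitted as concentration-response curves.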
DT40 TDP1 no CPT: qHTS for Inhibitors of human tyrosyl-DNA phosphodiesterase 1 (TDP1): qHTS in cells in absence of CPT. DT40 Tdp1-/- hTDP1 cells, no CPT, ATP luminescence, 48 h. Potency, µM (series often up to 46.2 µM), for inactives: at the top dose activity change, negative = growth inhibition, usual class: inhibitors. actives 15% (n = 420,000). AID 686978, 2013; further: potency means the concentration at half of the fitted maximal effect; nearly all actives have a fitted effect of over 55% in size
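Compound effects on proliferation are scored in DT40 Tdp1-/-;hTDP1 cells in the absence of CPT. ATP levels (CellTiter-Glo luminescence) are recorded after a ≥48 hr, 37 °C incubation.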
Starred values were filed as active, the others as inactive; ? = inconclusive; · = no result shown; [ ] = dose if it differs, or a comment. Shown is part of a subset that was picked to be rich in hits. Unless noted, the call rests on the fitted dose curve; in most records, active means well fitted curve in the direction sought with a large enough effect; inconclusive means small, poorly fitted or top-dose-only effect, or another doubt; inactive means no such curve, though single readings can be large; an effect the other way counts as inactive or inconclusive. Unless noted, on the % scale 0 is the no-effect control and ±100 the full control effect.

SMILES	IL1B secr inh	TDP1 cell CPT	12-LOX inh	HT1080-NT tox	HT1080 IDH1KD tx	DT40 TDP1 no CPT
COc1cccc(CN2CCN(Cc3cc(OC)c(OC)c(OC)c3)CC2)c1OC	23.2	?	?	0.8%	6.6%	?
COc1cccc(/C=C/c2nc(C#N)c(N3CCN(C(C)=O)CC3)o2)c1	·	·	-21.2%	·	·	·
CCS(=O)(=O)N1CCCN(Cc2ccncc2)C(c2ccccc2)CC(=O)NCC1 (centres undefined)	·	·	15.9%	·	·	·
Cc1ccc2c(C)nc(/N=C(\N)NC(=O)Cc3ccccc3)nc2c1	·	·	-2.8%	·	·	·
COC(=O)N1CCC2(CCCN(Cc3cc(C(F)(F)F)cc(C(F)(F)F)c3)C2)CC1	·	-2.3%	-4.3%[57.4 µM]	·	·	1.2%
CCNC(=O)Nc1ccc(OCC(=O)NCc2cccs2)nc1	·	·	5.4%	·	·	·
C=CCn1c(O)c(N=NC(=S)Nc2cccc(OC)c2)c2ccccc21	19.9	3.26µM*	7.9%	-15.4%	-26.1%	2.91µM*
CC(C)c1nc2sc3ccccc3c(=O)c2c(=O)n1Cc1ccccc1	61.5	16.4µM*	22.1%	0.8%	-2.0%	14.6µM*
CCOc1ccc(CCNC(=O)c2nn(C)c3c2CS(=O)(=O)c2ccccc2-3)cc1	-2.9	?	0.0%	-7.2%	0.0%	3.66µM*
COCCCNC(=O)c1cc(-c2ccccc2)nc2ccc(C)cc12	·	·	-9.9%	·	·	·
N#Cc1nc(-c2ccc(F)cc2)oc1NC1CCCCC1	·	·	4.1%	·	·	·
CCOC(=O)C1CCN(C(=O)c2ccc3c(c2)N(CC)C2CCCCCN2C3=O)CC1 (centres undefined)	·	·	27.1%	·	·	·
C=CCn1c(SCC(=O)N2CC(=O)Nc3ccccc32)nc2scc(-c3cccs3)c2c1=O	-22.3	?	0.0%	-16.9%	-6.5%	18.4µM*
COc1cccc(C(c2nnnn2Cc2ccccc2)N2CCN(C(=O)c3ccco3)CC2)c1OC (centres undefined)	-12.4	?	?	-10.8%	-14.1%	23.1µM*
COc1ccc(-c2csc3nc[nH]c(=O)c23)cc1OC	6.4	0.2%	79.2%	4.7%	3.7%	2.6%
Nc1nnnn1CC(=O)NCc1cccnc1Oc1ccc(F)cc1F	·	·	30.9%	·	·	·
CC(Nc1ccc([N+](=O)[O-])cn1)c1ccc(C(F)(F)F)cc1 (centres undefined)	·	·	-26.9%	·	·	·
CC(C)C(=O)Nc1nc(-c2ccc([N+](=O)[O-])cc2)cs1	-16.2	9.2µM*	0.4%	-19.0%	-13.7%	4.61µM*
CC(=O)Oc1ccc(-c2cccc(C(=O)OCC(=O)Nc3ccccc3Oc3ccccc3)c2)cc1	16.1	-26.8%	24.7%	?	?	18.4µM*
Cc1ccc2nc(-c3cc(NC(=O)c4cccc(Cl)c4)ccc3O)oc2c1	·	·	26.9%	·	·	·
COc1ccccc1-c1c(C)[nH]n2c(=O)c(Cc3ccccc3)c(C)nc12	0.0	?	-3.2%	1.0%	2.0%	?
Cc1ccc(CNC(=O)C2CCN(c3nc4c(C)cc(C)cc4s3)CC2)cc1	·	·	-3.7%	·	·	·
COc1ccc(/C=N/NC(=O)CCSc2nc3ccccc3s2)cc1OC	-20.0	13µM*	3.7%	-3.0%	-4.1%	29.1µM*
Cc1cc(C)c(NC(=O)CSc2ncc3c(n2)-c2cc(Cl)ccc2N(C)S3(=O)=O)c(C)c1	·	0.164µM*	?	·	·	0.0461µM*
COc1ccc(NC(=O)CCOc2ccccc2C)cc1S(=O)(=O)N1CCCCC1	-60.2*	29.1µM*	0.0%	-18.0%	-3.4%	18.4µM*
SMILES	IL1B secr inh	TDP1 cell CPT	12-LOX inh	HT1080-NT tox	HT1080 IDH1KD tx	DT40 TDP1 no CPT
CCn1cc(S(=O)(=O)N2CCCN(Cc3ccncc3)C(c3ccccc3)CC(=O)NCC2)cn1 (centres undefined)	·	·	66.6%	·	·	·
COc1ccc(/C(C#N)=C/c2c(-c3ccc(Cl)cc3)nc3c(C)cccn23)cc1	30.2	?	0.3%	18.2%	13.9%	18.4µM*
Cc1ccccc1C(=O)N(Cc1nc(-c2ccc(Cl)cc2)no1)C(C)C	·	14.6µM*	?	·	·	20.6µM*
O=C(NCc1ccccc1)c1ccc(CS(=O)(=O)c2ccccc2)o1	-3.3	2.59µM*	-2.1%	0.7%	4.2%	16.4µM*
COc1ccc(C2NC(=O)NC3=C2C(=O)N(Cc2ccccc2)C3)cc1OC (centres undefined)	·	·	-39.7%	·	·	·
CC(C)(CNC(=O)C1(c2ccccc2)CCC1)C(N)=O	·	·	-12.5%	·	·	·
O=C(c1ccc(CS(=O)Cc2cccc(Cl)c2)o1)N1CCN(C2CCCCC2)CC1 (centres undefined)	-11.3	-12.3%	1.0%	-11.8%	-7.8%	17.6%
Cc1ccc(NC(=O)c2nnn(-c3ccc4c(c3)OCCO4)c2N)cc1	-89.6*	?	20.1%	-21.2%	-20.7%	?
Cc1ccc(CC(=O)N2CCC(c3nc4c(nnn4Cc4ccccc4)c(=O)[nH]3)CC2)cc1	?	-1.7%	7.9%[57.4 µM]	-1.7%	2.7%	-18.3%
Cc1ccc(Cc2c(-c3ccc(C#N)cc3)nc3c4ccccc4ccn23)cc1	3.3	?	?	-1.4%	7.3%	?
COC(=O)c1[nH]c2cccc(OC)c2c1NC(=O)CN1CCN(c2cccc(OC)c2)C(C)C1 (centres undefined)	-0.5	?	?	-27.1%	-17.0%	14.6µM*
COc1cc(SC)ccc1C(=O)NC1CCCc2ccccc21 (centres undefined)	-16.4	?	1.4%	?	?	?
COc1cc(NC(=O)c2ccccc2)c(OC)cc1NC(=O)Cc1ccc(Br)cc1	-17.0	?	17.5%	1.3%	-2.2%	?
Cc1ccc(C)c(N2CCN(C(=O)c3c4c(nc5ccccc35)C(=O)N(C3CCCCC3)C4)CC2)c1	·	16.4µM*	?	·	·	18.4µM*
COc1cc(/C=C(/C#N)C(=O)NCc2ccccc2)cc(OC)c1OC	-0.8	-14.5%	-0.9%	-0.6%	-10.1%	?
C=CCn1c(C)cc(C(=O)CN2C(=O)NC3(CCCc4ccccc43)C2=O)c1C (centres undefined)	-22.4	?	1.4%	-6.7%	-8.7%	?
CCOC(=O)c1cc(C#N)c(SC(C(=O)N2CCCCC2)c2ccccc2)nc1C (centres undefined)	·	?	·	·	·	10µM*
COc1cccc([S+](=O)([O-])N2CCCC3(C2)C(=NC2CCCCC2)NC(=O)N3c2cc(F)cc(F)c2)c1 (centres undefined)	·	·	2.4%[6.33 µM]	·	·	·
COc1ccc(OC)c(NC(=O)Nc2nc(CN)cs2)c1	-7.7	?	0.8%	2.3%	2.7%	?
COc1ccc(/C=N/NC(=O)c2cccc(C(=O)N/N=C/c3ccc(OC)c(OC)c3)n2)cc1OC	-5.8	0.7%	7.9%	-8.6%	-4.5%	-7.3%
